According to PubChem BioAssay:
Some of the results follow. The source made the active and inactive calls.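 The calls were made as follows, unless noted: active = inhibition above a set limit taken from the earlier primary screen (cut at about 63% in these data); inactive = the rest.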

Biological target: Neuropeptide Y receptor type 1 (Homo sapiens) (UniProt P25929)
Assay: human Y1 receptor positive modulation or activation – cell-based, fluorescence, counter-screen for NPY-Y2 potentiator project (AID 1651; in the data active = activation above about 45%;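 also: cells stimulated with submaximal NPY then isoproterenol with phosphodiesterase inhibitor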)
Settings: Y1 HEK293-CNG cells, membrane potential fluorescence; at 3.6 µM; active compounds read high

Neuropeptide Y receptor type 1 (Homo sapiens), sequence (P25929 whole entry, looked up): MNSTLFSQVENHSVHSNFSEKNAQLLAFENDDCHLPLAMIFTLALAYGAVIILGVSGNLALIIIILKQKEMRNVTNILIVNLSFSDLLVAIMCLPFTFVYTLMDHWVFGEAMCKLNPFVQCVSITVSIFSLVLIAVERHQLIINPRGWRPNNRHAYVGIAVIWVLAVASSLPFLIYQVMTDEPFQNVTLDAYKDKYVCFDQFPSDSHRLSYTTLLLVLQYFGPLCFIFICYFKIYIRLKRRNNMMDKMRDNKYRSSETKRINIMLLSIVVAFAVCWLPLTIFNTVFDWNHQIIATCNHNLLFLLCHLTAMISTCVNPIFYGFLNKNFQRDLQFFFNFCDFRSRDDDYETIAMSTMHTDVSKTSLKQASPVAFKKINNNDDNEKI

| SMILES | activation |
| --- | --- |
| O=C1NC(c2ccc(-c3ccccc3[N+](=O)[O-])o2)C(C(=O)c2ccc(Cl)cc2)C(O)(C(F)(F)F)N1 (centres undefined) | 38.7% (inactive) |
| CN(Cc1ccccc1)C(=O)CCNC(=O)Cn1cnc2ccccc2c1=O | 33.4% (inactive) |
| CC(=O)c1ccc2c(c1)OCCOCCOc1ccc(C(C)=O)cc1OCCOCCO2 | 25.9% (inactive) |
| N/C(=N\S(=O)(=O)c1cc(C(F)(F)F)cc(C(F)(F)F)c1)c1cccs1 | 29.6% (inactive) |
| O=C(NCc1ccccc1)c1ccc(S(=O)(=O)Nc2cccc(C(F)(F)F)c2)cc1 | 17% (inactive) |
| CN(C)c1ccc(CNC2C3CC4CC(C3)CC2C4)cc1 (centres undefined) | -7.77% (inactive) |
| COc1cc(NC(=O)c2ccccc2NS(=O)(=O)c2ccc(Cl)s2)cc(OC)c1 | -30.1% (inactive) |
| CC(Nc1ccccc1)c1cccnc1 (centres undefined) | -7.91% (inactive) |
| COc1ccc2nc(NC(=O)NC3CCCCC3)sc2c1 | 66.1% (active) |
| Cc1ccc(CCNC(=O)C2CCN(S(=O)(=O)N3CCCC3)CC2)cc1 | -6.28% (inactive) |
| O=C(Nc1sc2c(c1-c1nc3ccccc3[nH]1)CCCC2)C1CC1 | 30.4% (inactive) |

Biological target: Neuropeptide Y receptor type 1 (Homo sapiens) (UniProt P25929)
Assay: human Y1 receptor agonism, CNGC membrane potential – cell-based, fluorescence, selectivity assay for NPY-Y2 potentiator project (AID 1702;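 active = activation above the mean of DMSO-only control wells plus 3 SD, cut at about 18% in these data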;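 also: cells stimulated with 1 µM isoproterenol plus the PDE inhibitor Ro 20-1724; 0% = isoproterenol with DMSO and no NPY and 100% = 40 nM NPY; Y1 agonists lower the membrane potential dye signal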)
Settings: HEK293 Y1-CNGC, at 3.6 µM, active compounds read high

| SMILES | activation |
| --- | --- |
| O=C1NC(c2ccc(-c3ccccc3[N+](=O)[O-])o2)C(C(=O)c2ccc(Cl)cc2)C(O)(C(F)(F)F)N1 (centres undefined) | 30.5% (active) |
| CN(Cc1ccccc1)C(=O)CCNC(=O)Cn1cnc2ccccc2c1=O | 11.4% (inactive) |
| CC(=O)c1ccc2c(c1)OCCOCCOc1ccc(C(C)=O)cc1OCCOCCO2 | 36.5% (active) |
| N/C(=N\S(=O)(=O)c1cc(C(F)(F)F)cc(C(F)(F)F)c1)c1cccs1 | 15.7% (inactive) |
| O=C(NCc1ccccc1)c1ccc(S(=O)(=O)Nc2cccc(C(F)(F)F)c2)cc1 | 12% (inactive) |
| CN(C)c1ccc(CNC2C3CC4CC(C3)CC2C4)cc1 (centres undefined) | -11.2% (inactive) |
| COc1cc(NC(=O)c2ccccc2NS(=O)(=O)c2ccc(Cl)s2)cc(OC)c1 | -29% (inactive) |
| CC(Nc1ccccc1)c1cccnc1 (centres undefined) | -5.76% (inactive) |
| COc1ccc2nc(NC(=O)NC3CCCCC3)sc2c1 | 72.5% (active) |
| Cc1ccc(CCNC(=O)C2CCN(S(=O)(=O)N3CCCC3)CC2)cc1 | -10.2% (inactive) |
| O=C(Nc1sc2c(c1-c1nc3ccccc3[nH]1)CCCC2)C1CC1 | 27.3% (active) |

Test system: not listed separately
Assay: blockers of isoproterenol-driven CNG channel signal – cell-based, HEK293-CNG parental, membrane potential fluorescence, counter-screen for NPY-Y2 potentiator project (AID 1703;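 active = inhibition above the control-well mean plus 3 SD of those wells, cut at about 22% in these data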;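 also: 0% = DMSO with isoproterenol and 100% = DMSO without isoproterenol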)
Settings: isoproterenol cAMP, at 3.6 µM, active compounds read high

| SMILES | inhibition |
| --- | --- |
| O=C1NC(c2ccc(-c3ccccc3[N+](=O)[O-])o2)C(C(=O)c2ccc(Cl)cc2)C(O)(C(F)(F)F)N1 (centres undefined) | 31.2% (active) |
| CN(Cc1ccccc1)C(=O)CCNC(=O)Cn1cnc2ccccc2c1=O | 11.2% (inactive) |
| CC(=O)c1ccc2c(c1)OCCOCCOc1ccc(C(C)=O)cc1OCCOCCO2 | 22.4% (active) |
| N/C(=N\S(=O)(=O)c1cc(C(F)(F)F)cc(C(F)(F)F)c1)c1cccs1 | 25.6% (active) |
| O=C(NCc1ccccc1)c1ccc(S(=O)(=O)Nc2cccc(C(F)(F)F)c2)cc1 | 16.6% (inactive) |
| CN(C)c1ccc(CNC2C3CC4CC(C3)CC2C4)cc1 (centres undefined) | 5.13% (inactive) |
| COc1cc(NC(=O)c2ccccc2NS(=O)(=O)c2ccc(Cl)s2)cc(OC)c1 | -9.95% (inactive) |
| CC(Nc1ccccc1)c1cccnc1 (centres undefined) | 2.7% (inactive) |
| COc1ccc2nc(NC(=O)NC3CCCCC3)sc2c1 | 56.1% (active) |
| Cc1ccc(CCNC(=O)C2CCN(S(=O)(=O)N3CCCC3)CC2)cc1 | -4.94% (inactive) |
| O=C(Nc1sc2c(c1-c1nc3ccccc3[nH]1)CCCC2)C1CC1 | 19.9% (inactive) |

Biological target: Neuropeptide Y receptor type 2 (Homo sapiens) (UniProt P49146)
Sequence (P49146 whole entry, looked up): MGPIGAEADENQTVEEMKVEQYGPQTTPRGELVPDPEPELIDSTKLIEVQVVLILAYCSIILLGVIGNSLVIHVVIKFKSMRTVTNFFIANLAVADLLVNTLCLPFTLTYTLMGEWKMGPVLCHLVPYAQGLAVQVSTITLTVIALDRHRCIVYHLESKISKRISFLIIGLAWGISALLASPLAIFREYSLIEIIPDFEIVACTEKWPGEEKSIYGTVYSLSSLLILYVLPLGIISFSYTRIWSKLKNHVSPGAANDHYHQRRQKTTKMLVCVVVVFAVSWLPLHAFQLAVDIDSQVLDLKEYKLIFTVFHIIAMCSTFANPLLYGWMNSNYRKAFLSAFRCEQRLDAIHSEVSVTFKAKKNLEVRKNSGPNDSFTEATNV
Assay: agonism at human Y2 receptor without NPY – cell-based, fluorescence, counter-screen for NPY-Y2 potentiator project (AID 1710;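 active = activation above the mean of solvent-only control wells plus 3 SD, cut at about 10% in these data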;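 also: cells stimulated by isoproterenol with no NPY added so direct agonism is tested; 0% = DMSO with isoproterenol alone and 100% = NPY at EC100 plus isoproterenol; agonism lowers probe fluorescence through less cAMP and CNG channel opening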)
Settings: HEK293 Y2/CNGC cells, membrane potential fluorescence, agonist mode; at 3.6 µM; active compounds read high

| SMILES | activation |
| --- | --- |
| O=C1NC(c2ccc(-c3ccccc3[N+](=O)[O-])o2)C(C(=O)c2ccc(Cl)cc2)C(O)(C(F)(F)F)N1 (centres undefined) | 32.6% (active) |
| CN(Cc1ccccc1)C(=O)CCNC(=O)Cn1cnc2ccccc2c1=O | 18.3% (active) |
| CC(=O)c1ccc2c(c1)OCCOCCOc1ccc(C(C)=O)cc1OCCOCCO2 | 26.6% (active) |
| N/C(=N\S(=O)(=O)c1cc(C(F)(F)F)cc(C(F)(F)F)c1)c1cccs1 | 23.1% (active) |
| O=C(NCc1ccccc1)c1ccc(S(=O)(=O)Nc2cccc(C(F)(F)F)c2)cc1 | 19.8% (active) |
| CN(C)c1ccc(CNC2C3CC4CC(C3)CC2C4)cc1 (centres undefined) | -2.65% (inactive) |
| COc1cc(NC(=O)c2ccccc2NS(=O)(=O)c2ccc(Cl)s2)cc(OC)c1 | -3.82% (inactive) |
| CC(Nc1ccccc1)c1cccnc1 (centres undefined) | 17.8% (active) |
| COc1ccc2nc(NC(=O)NC3CCCCC3)sc2c1 | 53.9% (active) |
| Cc1ccc(CCNC(=O)C2CCN(S(=O)(=O)N3CCCC3)CC2)cc1 | -8.83% (inactive) |
| O=C(Nc1sc2c(c1-c1nc3ccccc3[nH]1)CCCC2)C1CC1 | 24.5% (active) |

Test system: not listed separately
Assay: suppression of KLF5 promoter-driven luciferase – DLD-1 cells, luminescence, confirmation (AID 1834);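 also: 0% = DMSO wells and 100% = LY294002 at 200 µM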
Settings: DLD-1 KLF5 promoter firefly luciferase reporter, at 4 µM, active compounds read high

| SMILES | inhibition |
| --- | --- |
| O=c1cc(-c2ccccc2)[nH]c2cc(F)ccc12 | 77.9% (active) |
| COc1ccccc1C1C2=C(COC2=O)Nc2cc3c(cc21)OCO3 (centres undefined) | 88.1% (active) |
| CCNC(=O)CCc1nc(-c2ccc(C(C)(C)C)cc2)no1 | 56% (inactive) |
| COc1ccccc1N1CCN(C(=O)c2cc(=O)c3cc(C)cc(C)c3o2)CC1 | 87.3% (active) |
| CN(c1ccc2nc3ccccc3c(=O)n2n1)C1CCCCC1 | 72.9% (active) |
| CCOC(=O)c1sc(NC(=O)c2sc(C)nc2C)nc1C | 69.3% (active) |
| CCOC(=O)CSC1=C(C#N)C(c2sccc2C)CC(=O)N1 (centres undefined) | 63.3% (active) |
| COc1cccc(/C=N/Nc2ncc(C(F)(F)F)cc2Cl)c1O | 99.8% (active) |
| CC(=O)c1ccc(Oc2cc(C)nc(-n3nc(C)cc3C)n2)cc1 | 63.5% (active) |
| CCOc1ccccc1NC(=O)Cn1nnc(C(=O)NCc2cccs2)c1N | 83.1% (active) |
| CCOc1cc(C(=O)N2CCc3cc(OC)c(OC)cc3C2)ccc1OC(F)F | 85.3% (active) |
| Cc1ccc(/C=N/NC(=O)COc2ccccc2-c2ccccc2)cc1 | 85.4% (active) |
| Cc1ccc2[nH]c(=O)c(CN(CCCN(C)C)C(=O)Nc3cccc(Cl)c3)cc2c1 | -15.6% (inactive) |
| CSc1nc(N(C)NC(=O)c2cccc(C)c2)c2ccccc2n1 | 88.7% (active) |
| Cn1nccc1C(=O)NC1CCCc2c1cnn2-c1ccc(F)cc1F (centres undefined) | 24.7% (inactive) |
| CN(CCO)c1ccc(/C=N/Nc2nncc3ccccc23)cc1 | 91.2% (active) |
| CCn1c(SCC(=O)Nc2nccs2)nnc1-c1ccncc1 | 3.83% (inactive) |
| COc1ccc(Nc2cc(C)nc(-n3nc(C)cc3C)n2)cc1 | 78.8% (active) |
| C[C@@H]1C[C@@H]2O[C@H]2/C=C\C=C\C(=O)Cc2c(Cl)c(O)cc(O)c2C(=O)O1 | 67.1% (active) |
| COc1ccc(C(=O)Nc2ccccc2C(=O)N/N=C/c2ccc(O)c(OC)c2)cc1 | 111% (active) |
